Compound activity: PubChem, National Center for Advancing Translational Sciences (NCATS)
A selection: hits, their analogues and other compounds. The true share with any hit is near 2%.
CtBP-E1A blk – qHTS Assay for Inhibitors of the CtBP/E1A Interaction; CtBP / adenovirus E1A interaction (AlphaScreen); AlphaScreen GST-E1A/His-CtBP binding, 1536-well; active compounds read low; activity change, % (test concentration not listed); 340,000 compounds, 0.49% hits; AID 651724, 2012
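AlphaScreen with 125 nM GST-E1A and 125 nM His-CtBP (5X stocks) in Tris pH 8.0, 300 mM NaCl, BSA, Tween 20, TCEP. Compounds preincubated 2 h at 37 deg C, then glutathione donor/nickel acceptor beads added for 1 h at 37 deg C in dark.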
hERG WT inh – qHTS for Inhibitors of KCHN2 3.1: Wildtype qHTS | 340,000 compounds, 0.37% hits | activity change, % at 1.84 µM | AID 720551, 2013 | U2OS, BacMam KCNH2, thallium flux FluxOr; active compounds read low | Voltage-gated inwardly rectifying potassium channel KCNH2 (Homo sapiens), Q12809;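 active means maximum activity change below -70%; inconclusive means maximum activity change between -70% and -50%; inactive means maximum activity change above -50%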
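U2OS cells transduced with wild-type KCNH2 virus are loaded with FluxOr dye for 45 min, and thallium flux is measured in kinetic reads before and after stimulation buffer. Rate constants are normalized to DMSO controls.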
KCNH2 3.1 inh – qHTS for Inhibitors of KCHN2 3.1: Mutant qHTS. U2OS KCNH2 3.1, thallium flux FluxOr; active compounds read low. activity change, % (tested at about 1.8 µM). 340,000 compounds, 0.95% hits;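 active means maximum activity change below -70%; inconclusive means maximum activity change from -70% to -50%; inactive means maximum activity change above -50%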;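 further: thallium influx rate constant from kinetic fluorescence after stimulation buffer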
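FluxOr-based Tl+ influx in U2OS cells transduced with KCNH2 3.1 virus; rate constants normalized to DMSO controls.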
KDM4E inh – qHTS Assay for Inhibitors of Human Jumonji Domain Containing 2E (JMJD2E) | Potency, µM (doses to about 57.1 µM), most hits filed as inhibitors | JMJD2E catalytic domain, FDH-coupled NADH fluorescence (FDH is formaldehyde dehydrogenase) | Lysine-specific demethylase 4E (Homo sapiens), B2RXH2 | 230,000 compounds, 1.6% hits; active means well fitted inhibition curve with a large enough effect, not every such curve was filed as active; inconclusive means small, poorly fitted or top-dose-only effect, or another doubt; inactive means no such curve, though single readings can be large or run the other way; further: nearly all actives have a fitted effect of over 50% in size
Six1-Eya2 blk – qHTS Assay for Inhibitors of the Six1/Eya2 Interaction; AlphaScreen GST-Six1/His-Eya2 binding, biochemical; active compounds read low; activity change, % (concentration not given with the values); 360,000 compounds, 0.56% hits; Homeobox protein SIX1 (Homo sapiens) + Protein phosphatase EYA2 (Homo sapiens), …
Target sequence (O00167 whole entry, looked up): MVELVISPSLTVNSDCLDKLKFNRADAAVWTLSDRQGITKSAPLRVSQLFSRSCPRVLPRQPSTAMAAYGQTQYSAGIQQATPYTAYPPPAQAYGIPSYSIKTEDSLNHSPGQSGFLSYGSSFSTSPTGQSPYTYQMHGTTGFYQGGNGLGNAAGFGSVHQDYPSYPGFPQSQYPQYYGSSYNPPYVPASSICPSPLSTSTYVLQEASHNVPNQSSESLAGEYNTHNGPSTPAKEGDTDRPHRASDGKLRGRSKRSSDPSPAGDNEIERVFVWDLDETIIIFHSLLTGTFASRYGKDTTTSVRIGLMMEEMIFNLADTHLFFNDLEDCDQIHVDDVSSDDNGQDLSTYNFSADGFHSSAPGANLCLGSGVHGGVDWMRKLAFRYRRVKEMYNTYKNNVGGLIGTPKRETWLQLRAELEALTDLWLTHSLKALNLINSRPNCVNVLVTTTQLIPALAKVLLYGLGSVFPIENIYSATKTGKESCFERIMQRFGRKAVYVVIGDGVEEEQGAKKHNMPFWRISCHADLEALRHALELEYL
Target sequence (Q15475 whole entry, looked up): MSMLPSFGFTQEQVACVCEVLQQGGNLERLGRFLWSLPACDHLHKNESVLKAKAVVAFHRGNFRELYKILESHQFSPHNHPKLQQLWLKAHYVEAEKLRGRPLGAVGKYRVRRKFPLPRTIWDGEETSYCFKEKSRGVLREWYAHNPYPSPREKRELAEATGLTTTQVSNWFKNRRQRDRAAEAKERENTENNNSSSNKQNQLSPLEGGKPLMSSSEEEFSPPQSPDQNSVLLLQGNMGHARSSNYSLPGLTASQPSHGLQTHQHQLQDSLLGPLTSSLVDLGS
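AlphaScreen luminescence read after one hour at 37 °C in darkness. Pin-transferred compounds met GST-Six1 and His-Eya2 protein (5X stock 250 nM/500 nM) plus glutathione donor and Ni-chelate acceptor beads (5X, 50 ug/mL).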
A number is an active result. Unless noted, no stated cut-off is given here; in the data, active means activity change below about -65%; inconclusive means mostly about -30% to -63%; inactive means weaker than that.

Results for CCOc1cc2nc(-c3ccc(OC)c(OC)c3)nc(NCCCN3CCOCC3)c2cc1OC ?
CtBP-E1A blk: -88; hERG WT inh: -93; KCNH2 3.1 inh: inactive; KDM4E inh: inconclusive; Six1-Eya2 blk: -91

How did COc1cc(OC)c(OC)cc1/C=N/NC(=O)c1ccc2nc[nH]c2c1 do in these assays?
CtBP-E1A blk: inactive; hERG WT inh: inactive; KCNH2 3.1 inh: inactive; KDM4E inh: inconclusive; Six1-Eya2 blk: inactive

Results for COc1ccc(OCCN2C(=O)NC(C)(c3ccc(C)cc3)C2=O)cc1 (stereo not given) ?
CtBP-E1A blk: inactive; hERG WT inh: inactive; KCNH2 3.1 inh: inactive; KDM4E inh: inactive; Six1-Eya2 blk: inactive

How did CCc1nc2nc(C)c(NS(=O)(=O)c3cccs3)c(=O)n2[nH]1 do in these assays?
CtBP-E1A blk: inactive; hERG WT inh: inactive; KCNH2 3.1 inh: inactive; Six1-Eya2 blk: inactive

Results for O=C1C(=C(c2ccccc2)c2ccccc2)Nc2ccccc21 ?
CtBP-E1A blk: inconclusive; hERG WT inh: inactive; KCNH2 3.1 inh: inactive; KDM4E inh: inactive; Six1-Eya2 blk: -70.3

Results for O=C(CNC(=O)c1ccccc1Br)N/N=C/c1cccs1 ?
hERG WT inh: inactive; KCNH2 3.1 inh: inactive; Six1-Eya2 blk: inactive

Results for CSc1nc(-c2ccco2)nn1C(=O)c1cccs1 ?
CtBP-E1A blk: inactive; hERG WT inh: inactive; KCNH2 3.1 inh: inactive; KDM4E inh: inactive; Six1-Eya2 blk: inactive

Results for CCCC(C(=O)NC1CCCC1)N(CC1CCCO1)C(=O)CNS(=O)(=O)c1ccccc1 (stereo not given) ?
CtBP-E1A blk: inactive; hERG WT inh: inactive; KCNH2 3.1 inh: inactive; Six1-Eya2 blk: inactive

How did CSc1ccc(CN2CCCC(CO)(Cc3ccccc3)C2)cc1 (stereo not given) do in these assays?
hERG WT inh: inactive; KCNH2 3.1 inh: inconclusive; KDM4E inh: inactive; Six1-Eya2 blk: inactive

What do the screens show for `Cc1cc(Nc2ccc(Cl)cc2)nc(NCc2ccccc2)n1`?
CtBP-E1A blk: inactive; hERG WT inh: inactive; KCNH2 3.1 inh: -77.9; KDM4E inh: inconclusive; Six1-Eya2 blk: inactive

What do the screens show for `Cc1nc(N2CCN(c3ccccn3)CC2)c2c(C)c(C(=O)Nc3ccc(Cl)cc3)sc2n1`?
hERG WT inh: inactive; KCNH2 3.1 inh: inactive; Six1-Eya2 blk: inactive

How did C=CCN1C=C/C(=C\C=C(C#N)C#N)c2ccccc21 do in these assays?
CtBP-E1A blk: -78.6; hERG WT inh: inactive; KCNH2 3.1 inh: inactive; KDM4E inh: inactive; Six1-Eya2 blk: inconclusive

Results for CCOc1ccccc1-n1c(SCC(N)=O)nnc1-c1ccccc1 ?
CtBP-E1A blk: inactive; hERG WT inh: inactive; KCNH2 3.1 inh: inactive; KDM4E inh: inactive; Six1-Eya2 blk: inactive

Results for CCN(CC)C(=O)C1=C(C)N(Cc2ccccc2)C(=O)C(CC(=O)NCCc2ccccn2)C1 (stereo not given) ?
CtBP-E1A blk: inactive; hERG WT inh: inactive; KCNH2 3.1 inh: inactive; Six1-Eya2 blk: inactive

Results for CCCn1c(C)nc2c(NC3CCCCC3)nc(C)nc21 ?
KDM4E inh: inactive

How did CC(=O)c1ccc(NC(=O)C2CC(c3ccc(F)cc3)=NO2)cc1 (stereo not given) do in these assays?
CtBP-E1A blk: inactive; hERG WT inh: inactive; KCNH2 3.1 inh: -97; KDM4E inh: inactive; Six1-Eya2 blk: inactive

What do the screens show for `COCCc1nc2ccc(C(=O)N3CCCCC3COC)cc2o1` (stereo not given)?
CtBP-E1A blk: inactive; hERG WT inh: inactive; KCNH2 3.1 inh: inactive; Six1-Eya2 blk: inactive

Results for CCOc1ccc(C(=O)Nc2cc(-c3nc4ccccc4[nH]3)ccc2Cl)cc1[N+](=O)[O-] ?
CtBP-E1A blk: inactive; hERG WT inh: inactive; KCNH2 3.1 inh: -70; KDM4E inh: inactive; Six1-Eya2 blk: inactive

How did Nc1nonc1NC(=O)NN=C1CCCCC1 do in these assays?
CtBP-E1A blk: inactive; hERG WT inh: inactive; KCNH2 3.1 inh: inactive; KDM4E inh: inactive; Six1-Eya2 blk: inactive

Results for CC(=O)c1ccccc1OCC(O)CN1CCN(C(c2ccccc2)c2ccccc2)CC1 (stereo not given) ?
CtBP-E1A blk: inactive; hERG WT inh: -74.3; KCNH2 3.1 inh: -84.8; KDM4E inh: inactive; Six1-Eya2 blk: inactive

What do the screens show for `CCN(CC)CCCNc1cc2n(c(=O)n1)CCc1cc(OC)c(OC)cc1-2`?
CtBP-E1A blk: -69.4; hERG WT inh: inactive; KCNH2 3.1 inh: inactive; KDM4E inh: inconclusive; Six1-Eya2 blk: -80.1

How did OC(CN1CC=C(/C=C/c2ccc(Br)cc2)CC1)c1ccccc1 (stereo not given) do in these assays?
CtBP-E1A blk: inactive; hERG WT inh: inactive; KCNH2 3.1 inh: -92.7; Six1-Eya2 blk: inactive

How did O=c1cc(-c2ccccc2)oc2c(O)c(O)ccc12 do in these assays?
KDM4E inh: 7.9µM

Results for Cc1ccc(NC(=O)c2ncn(CCCN(CCCn3cnc(C(=O)Nc4ccc(C)c(C)c4)n3)Cc3ccc4[nH]ccc4c3)n2)cc1C ?
CtBP-E1A blk: inactive; hERG WT inh: -91; KCNH2 3.1 inh: -77; Six1-Eya2 blk: inactive

Results for O=C(c1cc(C2CC2)nn1-c1ccccc1)N1CCN(Cc2ccc(Cl)cc2)CC1 ?
CtBP-E1A blk: inactive; hERG WT inh: inactive; KCNH2 3.1 inh: inactive; Six1-Eya2 blk: inactive

Results for Cc1ccc(CNC(=O)C23CN(Cc4ccccc4)CC2C(c2cccc([N+](=O)[O-])c2)=NO3)cc1 (stereo not given) ?
CtBP-E1A blk: inactive; hERG WT inh: inactive; KCNH2 3.1 inh: -71.8; KDM4E inh: inactive; Six1-Eya2 blk: inactive

Results for CCOc1ccc(C2=Nn3c(nnc3-c3ccccc3)SC2)cc1Cl ?
CtBP-E1A blk: inactive; hERG WT inh: inactive; KCNH2 3.1 inh: -202.8; KDM4E inh: inactive; Six1-Eya2 blk: inactive

Results for COC(=O)CCCC1=CC2=C(c3ccccc3)C(=O)C(C)(OC(=O)C3CCCC3)C(=O)C2=CN1Cc1ccco1 (stereo not given) ?
CtBP-E1A blk: inactive; hERG WT inh: inactive; KCNH2 3.1 inh: inactive; KDM4E inh: 18µM; Six1-Eya2 blk: inactive

How did COc1ccc(CN2CCCC(CO)(Cc3ccc(F)cc3F)C2)cc1 (stereo not given) do in these assays?
CtBP-E1A blk: inactive; hERG WT inh: inactive; KCNH2 3.1 inh: inactive; Six1-Eya2 blk: inactive

What do the screens show for `CCCn1c(=O)c(C(=O)NCc2ccncc2)c(O)c2ccccc21`?
CtBP-E1A blk: inactive; hERG WT inh: inactive; KCNH2 3.1 inh: inactive; KDM4E inh: inactive; Six1-Eya2 blk: inactive

Results for NC1=C(O)C(=O)C(c2ccccc2)O1 (stereo not given) ?
CtBP-E1A blk: inactive; hERG WT inh: inactive; KCNH2 3.1 inh: inactive; KDM4E inh: 16µM; Six1-Eya2 blk: inactive
